The source of these data is PubChem BioAssay (NCI).

This assay in a line: NCI Yeast Anticancer Drug Screen. Data for the mlh1 rad18 strain (AID 175). The settings on record: S. cerevisiae mlh1 rad18 strain growth inhibition, stronger effect = higher value. The procedure:
Growth inhibition of yeast strains with defined genetic alterations is measured as a screen for potential anti-cancer activity. Selected strains with alterations in DNA damage repair or cell cycle control were exposed to compounds and growth inhibition was measured relative to vehicle treated controls. The strain used in this assay is mlh1 rad18

Where [1] appears, read: at 5.0 µM (retest, dose inferred, filed as 0.5).
Where [2] appears, read: at 50.0 µM (retest, dose inferred, filed as 5.0).

SMILES strings stand for the structures. The panel holds about 79,000 compounds, 15% with a hit somewhere; the sample as a whole holds those more often. Unmarked numbers belong to inactive results. Calls of active or inactive are those of the source. Cut-off read from the data, not from the text of the source: active = growth inhibition above about 70%; inactive = the rest.

Take `CCC/C(Cl)=N\OC(=O)Nc1cccc(C(F)(F)F)c1`: the growth inhibition under setting [1] was -10%, the growth inhibition under setting [2] is 99% (active) and the growth inhibition (at 50.0 µM) is 83.7% (active).
On to `CC(O)C(O)C(O)C(/C=N\Nc1ccccc1)=N/Nc1ccccc1` (configuration not stated), for which the growth inhibition by setting is: under setting [1], 7%; under setting [2], 65%; (at 50.0 µM) 98.9% (active).
For `N#Cc1c(N)[nH]c2ccc(Sc3ccccc3)cc12` the same measures were 19%, 85% (active) and 70.5% (active).
The matching figures for `N#C/C(=C\c1cccc(OCc2ccccc2)c1)c1ccc([N+](=O)[O-])cc1`: 50%, 98% (active) and 15.2%.
The matching figures for `O=C(O)CNc1ccc(Cl)c(Cl)c1`: -16%, 76% (active) and 89.2% (active).
Turning to `N#CN1C2CCC1CC(=O)C2`, the growth inhibition is 75% (active) under setting [1], 100% (active) under setting [2] and 62.1% (at 50.0 µM).
As to `CCc1ccc(NS(=O)(=O)c2ccccc2)c([N+](=O)[O-])c1`, the growth inhibition was 1% under setting [1], 61% under setting [2] and 78% (active) (at 50.0 µM).
The matching figures for `C/C(=N/NC(=S)N1CCCCCC1)c1cccc(/C(C)=N\NC(=S)N2CCCCCC2)n1`: 59%, 91% (active) and 90.3% (active).
For `C=CCC1=C(C)C(OC(=O)/C=C/c2ccccc2)CC1=O` (configuration not stated) the same measures were 15%, 59% and 5.85%.
The matching figures for `CC1CCN(CCC(=O)c2ccc(Cl)cc2)CC1`: 21%, 52% and 58.1%.
On to `CC1OCC2OC(C)OC(C3C4=C(CC(C)(C)CC4=O)OC4=C3C(=O)CC(C)(C)C4)C2O1` (configuration not stated), for which the growth inhibition by setting is: under setting [1], 9%; under setting [2], 46%; (at 50.0 µM) 80.7% (active).
For the molecule `CCCCCCCCCCC1CCC(=O)O1` (configuration not stated), the growth inhibition was -3% under setting [1], 69% under setting [2] and 92.2% (active) (at 50.0 µM).
The matching figures for `CCOC(=O)C1=C(C(=O)c2ccccc2)C(c2ccccc2[N+](=O)[O-])C(C(=O)c2ccccc2)=C(C(=O)OCC)N1`: -21%, 61% and 65.6%.
The matching figures for `O=C1C2C(C(=O)N1c1ccc(OCc3ccccc3)cc1)C1c3ccccc3C2C2CCCCN21` (configuration not stated): -6%, 69% and 90.9% (active).
